From PubChem BioAssay (NCATS)
A number with no mark means an inactive call. The source made the active and inactive calls. The call rests on the fitted dose curve; in most records, active means well fitted activation curve with a large enough effect; inconclusive means small, poorly fitted or top-dose-only effect; inactive means no such curve, though single readings can be large or run the other way.

biological target: Cytochrome P450 3A4 (Homo sapiens) (UniProt P08684); assay: qHTS Assay for Activators of Cytochrome P450 3A4 (AID 885); settings: recombinant CYP3A4, Luciferin-PPXE luminescence, 60 min; series mostly up to 57.1 µM; activity change, positive = activation: at the top concentration; further: nearly all actives have a fitted effect of over 65% in size
How it was run: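 Steps: enzyme/substrate mix dispensed; compound added, 10 min RT; NADPH regeneration solution added, 60 min RT; luciferin detection buffer stops reaction; 20 min later luminescence measured.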
Potency means the concentration at half of the fitted maximal effect.

Chain of Cytochrome P450 3A4 (Homo sapiens) (P08684 whole entry, looked up): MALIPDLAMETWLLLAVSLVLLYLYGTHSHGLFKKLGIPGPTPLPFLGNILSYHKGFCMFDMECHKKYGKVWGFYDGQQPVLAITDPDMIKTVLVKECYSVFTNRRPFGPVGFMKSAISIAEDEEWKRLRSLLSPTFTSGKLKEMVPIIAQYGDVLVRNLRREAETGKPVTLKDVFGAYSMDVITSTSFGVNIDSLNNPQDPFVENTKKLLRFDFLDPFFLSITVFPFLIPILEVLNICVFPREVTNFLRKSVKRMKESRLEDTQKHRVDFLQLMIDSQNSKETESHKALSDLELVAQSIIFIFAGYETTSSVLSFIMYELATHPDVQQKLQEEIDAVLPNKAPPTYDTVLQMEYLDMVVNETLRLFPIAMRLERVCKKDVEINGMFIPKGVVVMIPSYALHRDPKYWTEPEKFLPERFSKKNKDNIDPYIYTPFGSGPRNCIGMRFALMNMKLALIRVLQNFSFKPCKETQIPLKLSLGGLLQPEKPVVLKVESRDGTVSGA

| Compound | activity change, positive = activation | Potency |
| --- | --- | --- |
| N[C@@H](Cc1cnc[nH]1)C(=O)O | -38.8% |  |
| COc1cccc2c1C(=O)c1c(O)c3c(c(O)c1C2=O)C[C@@](O)(C(C)=O)C[C@@H]3O[C@H]1C[C@H](N)[C@H](O)[C@H](C)O1 | -45.9% |  |
| COc1cc(NS(C)(=O)=O)ccc1Nc1c2ccccc2nc2ccccc12 | -37.6% |  |
| O=C(O)c1cc2cc(Cc3cccnc3)ccc2o1 | -44.3% |  |
| NC(=NCCCCCCN=C(N)/N=C(\N)Nc1ccc(Cl)cc1)/N=C(\N)Nc1ccc(Cl)cc1 | -61.3% |  |
| Oc1cc(O)c2c(c1)O[C@H](c1ccc(O)c(O)c1)[C@H](O)C2 | -54.4% |  |
| CC(C)(C(=O)c1cccnc1)c1cccnc1 | -80.3% [at 25.6 µM] |  |
| Oc1ccc(O)cc1 | -22.6% |  |
| COc1c(C)c2c(c(O)c1C/C=C(\C)CCC(=O)O)C(=O)OC2 |  | inactive |
| CNCCC=C1c2ccccc2CCc2ccccc21 |  | inactive |
| O=C1CCC(c2ccc(-n3ccnc3)cc2)=NN1 | -94.3% |  |
| O=C(CCCN1CCC(O)(c2ccc(Br)cc2)CC1)c1ccc(F)cc1 |  | 10 µM (active) |
